About 8,600 (12%) of roughly 69,000 compounds showed an effect of 50% or more. The sample holds strong results, similar compounds and a random draw of the others, so the mix is not that of the screen.
Tested on: Plasmodium berghei
Experiment: Screen against P. berghei liver stage (PbLuc), transformed with Luciferase, at 10uM
Type: functional, HepG2
Settings: tested at 10 uM

SMILES | INHIBITION
Cc1ccc(S(=O)(=O)N2CCC(N3CCCCC3)CC2)cc1C | 45.4%
Fc1ccccc1C1NCCc2cc3c(cc21)OCCO3 (centres undefined) | 2.6%
CCc1ncc(CNCc2cccnc2N(C)C)cn1 | -0.29%
CC(CN1CCOCC1)OC(=O)c1ccccc1Cl (centres undefined) | 35.8%
CC(C)(C)OC(=O)N[C@@H]1C[C@@H](O)CN(C(=O)c2ccc(F)cc2)C[C@H]1O | 6.26%
CC(C)NC(=O)NC(C)c1nc(-c2ccccc2)cs1 (centres undefined) | 15.7%
N#CCCN(CCC#N)C(=O)c1cccc(N2CCNC2=O)c1 | 46.1%
CO[C@@H]1CO[C@@]2(CCCN(C(=O)N3CCCC3)C2)C1 | 33.1%
Cc1ccc(-n2cc(C(=O)NCc3nnc4n3CCCCC4)nn2)cc1 | -21.2%
CC(=O)Nc1nc(C2CCN(CC(N)=O)CC2)cs1 | 63.7%
CN1CCC(n2cc3nc(N)[nH]cc-3c2=O)CC1 | 43.3%
CCCc1nnc2sc(C3CCN(CCOC)CC3)nn12 | 31.2%
Clc1cccc(N[C@H]2CCCN[C@H]2Cc2ccccc2)c1 | 91.6%
CCn1ncc2c1CCCC2NCc1cccc2c1OCCO2 (centres undefined) | 18.6%
CN(C)C(=O)CN1CCC2(CCN(Cc3nccs3)CC2)C1=O | -21.3%
CCc1noc(CCC(=O)N[C@@H]2CC[C@@H](n3ccnc3)[C@@H]2O)n1 | 8.72%
COCCC(=O)N1C[C@H]2CCC[C@@]2(COC)C1 | 24.6%
CNc1ccc(CC2CCCN(C(=O)c3scnc3C)C2)nn1 (centres undefined) | 26.3%
CC(=O)N[C@@H]1Cc2ccccc2[C@H]1Nc1nnc(C2CC2)o1 | 52.6%
O=S(=O)(CCCNCCn1cccn1)c1ccccc1 | -42.8%
O=C(CCC1CCN(Cc2ccncc2)CC1)Nc1ccccc1Cl | 70.1%
CC(=O)Nc1nc(C(=O)N2CCCC(n3nc(C)cc3C)C2)cs1 (centres undefined) | 57.8%
Cc1noc(C)c1CN1C[C@H](OCC(=O)N(C)C)[C@H]2OCCC[C@H]21 | 10.5%
COc1ccccc1-c1ncc(CN2CCC3(CCN(C)C3)CC2)cn1 | 18.4%
COC(=O)NCC(=O)N1CCC(c2cc3ccccc3[nH]2)CC1 | 62.9%
COCCC(=O)N1CCC2(CC1)CN(C(C)=O)Cc1ccccc1O2 | 14.805%

SMILES | INHIBITION
CCC(=O)NC(c1ccc(C)cc1)c1cccc(S(C)(=O)=O)c1 (centres undefined) | 34.7%
CCC(CC)S(=O)(=O)NC(=O)c1ccc2c(c1)ncn2C | 5.11%
CC(C)CNC(=O)c1cc(C2CC2)nc2onc(C3CCNCC3)c12 | 13.5%
CN(C)Cc1ccnc(C2CN(CCCc3ccccc3)CCO2)n1 (centres undefined) | 42.6%
Cc1ccc(C2COCCN2C(=O)c2ccc(C#N)cc2)o1 (centres undefined) | 32%
Cc1occc1C(=O)NCC(=O)NCCOc1cccc(Cl)c1 | -10.6%
CCOc1ccc(C#N)cc1NCC(=O)Nc1cc(C)no1 | 7.7%
Cc1ccccc1CN(C)C(=O)CN1CCOC(Cn2cccn2)C1 (centres undefined) | -4.16%
Cc1nc(CN2CCc3ncnc(-c4ccsc4)c3CC2)cs1 | 60.2%
CC(C)OCc1ncn2c1CN(CCO)CCC2 | 0.804%
Cc1cc(C(F)(F)F)nc(CNC(=O)CCCN2CCCCC2)n1 | 48%
COc1nccc(N2CC[C@@H](N3CCN(C)CC3)[C@H](O)C2)c1C#N | -3.77%
O=C(c1nc(Cc2c[nH]c3ccccc23)no1)N1CCOCC1 | 29.9%
CC(NC(=O)N1CCS(=O)(=O)CC1)c1c(F)cccc1Cl (centres undefined) | -5.275%
CC(CN1CCOCC1)NC(=O)Nc1cccnc1-n1cccn1 (centres undefined) | -31.1%
Cc1csc(CN2CCC(C(=O)O)(n3ccc(-c4ccco4)n3)CC2)n1 | 51.3%
CCCc1noc(C2CCN(S(=O)(=O)c3cccs3)CC2)n1 | 4.97%
CC(C)[C@H](NS(C)(=O)=O)C(=O)NCc1cc(-c2ccco2)nn1C | 54.5%
COc1ccc(S(=O)(=O)N2CCOC(Cn3ccnc3)C2)cc1 (centres undefined) | 8.12%
Cc1cccc(CSc2ncc(Cl)c(C(=O)O)n2)c1 | 12.1%
Cc1csc(CN2CC[C@H]3C[C@H](c4noc(C)n4)O[C@@H]3C2)n1 | 42.5%
OCCOc1cc(F)ccc1NCc1cccc(F)c1F | 54.5%
Cc1ccc(N2CCC3(CC2)CCN(C2CCOCC2)CC3)nn1 | 58.7%
CN(c1nc(Cn2cnccc2=O)cs1)C1CC1 | 55.5%
Cc1cnc(C(=O)N2C[C@H]3CN(Cc4cccc(F)c4)C(=O)[C@H]3C2)cn1 | -9.71%
Cc1nc(CN2CCC3(CCCO3)CC2)c2ccccn12 | 53.6%

SMILES | INHIBITION
CC(=O)Nc1ccc(CNC(C)c2c(C)nn(C)c2C)cc1 (centres undefined) | -42.1%
CCCc1nnc(N2CCN(C3CCCC3)CC2)o1 | 26.5%
c1coc(-c2nnc(CN3CCCC3Cn3cncn3)o2)c1 (centres undefined) | 17.5%
CS(=O)(=O)N1C[C@@H]2CCN(C(=O)c3ccco3)[C@@H]2C1 | 24.9%
Cc1cccc(CN2C[C@@H]3CN(C(=O)NC(C)C)C[C@@H]3C2=O)n1 | -31.9%
CC(C)Cn1c(=O)[nH]c2cn(-c3ccc(F)cc3)c(=O)n21 | 11.4%
Cn1ccnc1CN1CCCCC1c1nc(-c2ccccc2)no1 (centres undefined) | 30.4%
CCOC[C@@H]1CCC[C@]12CN(S(=O)(=O)c1cn(C)cn1)CCO2 | 35.5%
CCS(=O)(=O)N1CCOC2(CCCN(c3cnccn3)C2)C1 (centres undefined) | -7.59%
CC1CCN(c2cncc(CCC3CCCN3)n2)CC1 (centres undefined) | 35.8%
CCCn1cc(-c2cc(-c3cnc(OC)nc3)c(C#N)c(N)n2)c(C)n1 | 25.1%
Cc1noc(C)c1CN1CCC2(CC1)CC(Oc1cccnc1)CO2 (centres undefined) | 21.6%
Cc1nc(N2CCN(C(=O)c3ccncc3)CC2)c2c(n1)c(C)nn2C | 33.3%
COCCn1ccnc1C1CCCN(c2ncnc3c(C)csc23)C1 (centres undefined) | -0.529%
CN1CCCC(c2cccc(-c3cccc(C(F)(F)F)c3)n2)C1 (centres undefined) | 45.2%
CCCc1nc(C)c(CNc2nc(C)nc3oc(C)nc23)s1 | 48.9%
COCc1noc(-c2ccc(N3CCCC3c3nccs3)nc2)n1 (centres undefined) | 43%
COCc1noc(Cn2c(=O)[nH]c3ccccc32)n1 | 74%
Cc1cc(C(=O)NCCc2c(C)nn(C)c2C)nc(N2CCCCC2)n1 | -10.5%
O=C(CN1CCCC(c2ccn[nH]2)C1)Nc1nc2c(s1)CCCC2 (centres undefined) | 86.9%
c1cncc(-c2noc(CN3CCOC(Cn4cccn4)C3)n2)c1 (centres undefined) | 16.1%
CCS(=O)(=O)N1CCC2(CC1)CC(CC(=O)NC1CC1)c1ccccc12 (centres undefined) | -5.22%
CCCn1cc(-c2cc(C(=O)N(C)C)c3ccc(OC)cc3n2)cn1 | 29.85%
COCc1nc(C(=O)N2CCCC(n3ccnc3)C2)cs1 (centres undefined) | 59%
COc1cccc(-c2n[nH]c3c2CN(C(=O)c2cccc(=O)[nH]2)CC3)c1 | 53.8%
Cc1cccc(NC(=O)CN(C)C(=O)c2ccc(-n3cccc3)nc2)n1 | 8.08%

SMILES | INHIBITION
Cc1nn(C)cc1C1SCC(=O)Nc2c1c(O)nn2C(C)C (centres undefined) | 30.5%
CN(Cc1noc(C2CC2)n1)C1CCN(CCn2cccn2)C1 (centres undefined) | -45.6%
N#Cc1ccc(N2CCN(c3ccc4nncn4n3)CC2)nc1 | -23.4%
Cc1nccn1-c1cccc(C2CCCN(C3CCCCC3)C2)n1 (centres undefined) | 11.4%
COc1ccc(CN)c(OC(F)F)c1 | 48.9%
O=C(NCC(F)F)c1ccc(S(=O)(=O)N2CCCC(O)C2)cc1 (centres undefined) | 37.3%
O=C(Nc1cccnc1)C1Cc2nc(-c3ccsc3)sc2N1CC1CC1 (centres undefined) | 60.9%
Cn1cc(CN(Cc2ccccc2)CC(O)c2cccs2)cn1 (centres undefined) | -58.4%
CN(Cc1ccco1)C1COC2(CCN(Cc3nccs3)CC2)C1 (centres undefined) | 28.3%
CCS(=O)(=O)c1ccc(N2CCC(NC(=O)C3CCCCC3)CC2)cc1 | 37.7%
CC(C)COCCNC1CCN(c2ccccn2)CC1 | 41.4%
CCc1nc(CC(=O)NCC(Cc2ccc(F)cc2)C(N)=O)cs1 (centres undefined) | 48.2%
COc1cc(C)ccc1OCCC(=O)N1CCCC(n2cncn2)C1 (centres undefined) | -16%
CCOc1ccc2oc(-c3cnn(C)c3C)c(O)c(=O)c2c1 | 0.207%
O=C(c1ccoc1)N1CCCC1C1CCN(Cc2ccccc2)CC1 (centres undefined) | 51.1%
NC(=O)C1CCN(C(=O)c2ccn(-c3ccc(F)cc3)n2)CC1 | -66.9%
O=C1N(CC2CC2)CCC12CCN(c1ncccn1)CC2 | -2.6%
COc1ccc(N2CCOCC3(CCCN(c4cnccn4)C3)C2)cc1 (centres undefined) | 53.9%
O=C(C1CCCc2[nH]ncc21)N1CCCC1 (centres undefined) | 17.4%
CN1CC2(CCC(C(=O)O)CC2)Oc2ccccc2C1=O (centres undefined) | -4.35%
Cc1nn(C)c(N(C)C)c1CNCC(O)c1ccccc1F (centres undefined) | 25.1%
CN1C(=O)C(C)(C)COc2cc(NS(=O)(=O)c3ccccc3F)ccc21 | 22.3%
CO[C@@H]1CCN(Cc2ccoc2)C[C@@H]1Cc1ccccc1 | 51.4%
O=C(C1CCOCC1)N1CC[C@H]2[C@H]1CCN2c1nncs1 | 40.8%
COc1ncccc1CNC(=O)Nc1ccc(N(C)C)nc1 | 15.6%
Cc1c(C)n(Cc2ccccn2)c2nc3c(c(N)c12)CCCCCC3 | 49.7%

— ChEMBL document CHEMBL4513216, “Probing the Open Global Health Chemical Diversity Library for Multistage-Active Starting Points for Next-Generation Antimalarials” (ACS Infect Dis, 2020)
